Assay results reported in PubChem BioAssay AID411 (National Center for Advancing Translational Sciences (NCATS), 2006).
In all, about 72,000 compounds went through this assay and about 1,600 (2.2%) were called active. Calls follow the shape of the dose curve; as a rule, active = well fitted inhibition curve with a large enough effect; inconclusive = small, poorly fitted or top-dose-only effect; inactive = flat fitted curve, though single readings scatter. This excerpt belongs to a sample that is enriched for actives.

target: Luciferin 4-monooxygenase (Photinus pyralis) (UniProt P08659); test: qHTS Assay for Inhibitors of Firefly Luciferase; settings: purified firefly luciferase, luminescence, 8 min; series mostly up to 57.1 µM; activity change, negative = inhibition: at the top concentration; also: nearly all actives have a fitted effect of over 40% in size
Sequence (P08659 whole entry, looked up): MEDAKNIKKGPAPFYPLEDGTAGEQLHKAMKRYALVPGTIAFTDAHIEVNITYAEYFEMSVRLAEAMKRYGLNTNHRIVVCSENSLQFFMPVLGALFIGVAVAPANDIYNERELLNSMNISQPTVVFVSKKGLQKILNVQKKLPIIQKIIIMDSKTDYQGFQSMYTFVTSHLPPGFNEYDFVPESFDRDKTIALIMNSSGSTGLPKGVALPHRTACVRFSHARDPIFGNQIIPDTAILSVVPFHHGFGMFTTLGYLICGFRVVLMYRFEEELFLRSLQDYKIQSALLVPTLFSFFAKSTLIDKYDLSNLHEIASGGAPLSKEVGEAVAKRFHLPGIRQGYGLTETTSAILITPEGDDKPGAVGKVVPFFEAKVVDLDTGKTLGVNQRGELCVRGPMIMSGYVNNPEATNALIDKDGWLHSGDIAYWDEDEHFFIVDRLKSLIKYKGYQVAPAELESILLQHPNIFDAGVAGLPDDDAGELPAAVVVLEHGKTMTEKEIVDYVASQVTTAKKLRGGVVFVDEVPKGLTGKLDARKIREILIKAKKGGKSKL
Outline: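 Luminescence read-out after 8 min at room temperature; enzyme reaction used luciferin plus 10 uM ATP (linear range) in imidazole buffer pH 7.2 with KCl, MgCl2, Tween 20 and BSA. Each sample was run as a titration.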
% is scaled to controls: 0 for no effect and ±100 for the full control effect; potency is read from the fitted curve at half-maximal effect.

Potency, active:
CC(C)C(=O)Nc1cccc(C(=O)Nc2ccc3c(c2)OCO3)c1 15.8 µM
Cc1nnc(SCc2ccc(C(=O)c3ccc(Cl)cc3)o2)n1-c1ccccc1 12.6 µM
COC(=O)c1cc(NC2c3ccccc3C(=O)N2c2ccc(Cl)cn2)cc(C(=O)OC)c1 (stereo not drawn) 7.94 µM
COc1ccc(OCc2cccc(C(=O)N3CCCC3)c2)cc1 25.1 µM
Cc1ccc(-c2noc(-c3ccccc3C(=O)NCC3CCCO3)n2)cc1 (stereo not drawn) 12.6 µM
CCN(CC)S(=O)(=O)c1cc(C(=O)Nc2ccccn2)ccc1C 15.8 µM
COc1cc(OC)c(C(=O)Nc2ccc(N(C)C)cc2)cc1OC 15.8 µM
COc1ccc(-c2nc3n(c2Br)CCC3)cc1 12.6 µM
CCCC(=O)Nc1cccc(-c2cn3ccsc3n2)c1 15.8 µM
C/C(=C\C(=O)c1ccccc1)Nc1cccc(O)c1 7.94 µM

Activity change, negative = inhibition, inactive:
Cc1ccnc(N2C(=O)c3ccccc3C2Nc2ccc3c(c2)OCCO3)c1 (stereo not drawn) -4.54%
Cc1cc(N2CCCCC2)nc2ccc(Cc3ccc4nc(N5CCCCC5)cc(C)c4c3)cc12 0.114% [at 11.4 µM]
CCc1ccc(-c2nnn(Cc3nn[nH]n3)n2)cc1 -3.49%
O=C(CCCOc1ccccc1)Nc1cccc(C(=O)O)c1 -10.1%
Cc1nc2ccccc2c2oc(C(=O)NCC3CCCO3)cc12 (stereo not drawn) -0.52%
O=C1C=C(NCCNc2c(F)c(F)c(CO)c(F)c2F)CCC1 -5.44% [at 25.5 µM]
CCc1cccc2c3c([nH]c12)C(CC)(CC(=O)O)OCC3 (stereo not drawn) 0.413% [at 25.5 µM]
COc1cc2c(cc1OC)C(c1ccncc1)CC(=O)N2 (stereo not drawn) 0.391%
CN1CCC2(CC1)CCN(S(=O)(=O)c1ccccc1)CC2 1.62% [at 11.4 µM]
Fc1cc(F)c2nc(N3CCOCC3)sc2c1 -2.74%
Cc1nnc(SCC(=O)N2CCc3ccccc32)n1-c1ccccc1 0.58%
Cc1onc(-c2ccccc2)c1C(=O)N1CCOCC1 0.0698%
C/C(=C\c1ccco1)C1Nc2cccc3cccc(c23)N1 -10.3%
CNC(=O)NCCN1CCCC1=O 2.71%
CCN(CC)C(=O)N1CCN(C(=O)c2ccc(C)cn2)CC1 2.24%
Cc1ccc(Cn2ccc(NC(=O)c3cc(C(C)C)on3)n2)cc1 -5.95%
CCCn1c(=O)c2[nH]c(-c3ccc(OCC(=O)NCCN)cc3)nc2n(CCC)c1=O 2.64%
CC(=O)N1CCC2(CCCN(Cc3ccc(C#N)cc3)C2)CC1 0.0675% [at 11.4 µM]
N#CC1=C(N)Oc2cc(O)ccc2C1C1CCCCC1 (stereo not drawn) -0.463%
O=C(Nc1cccnc1)c1ccc2c(c1)OCO2 -6.01%
CCN1C(=O)c2cccc3c(N)ccc1c23 -8.81%
O=C(c1ccncc1)N1CCC2(CCCN(C(c3ccccc3)c3ccccc3)C2)CC1 -0.104% [at 11.4 µM]
CCCn1c(SCC(=O)Nc2c(C)cccc2C)nnc1C(C)C 1.85%
O=C(NCc1ccco1)c1sc2cccc(F)c2c1Cl -3.25%
CCCCn1c(CN2CCN(CCO)CC2)nc2ccccc21 3.37%
CC[C@H](c1ccccc1)c1cc(C(C)(C)C)cc(C(C)(C)C)c1O 2.75% [at 11.4 µM]
CCCOc1ccc(/C(O)=C2/C(=O)C(=O)N(CCN(C)C)C2c2ccc(OC)c(OC)c2)cc1 (stereo not drawn) 2.31% [at 25.5 µM]
CCOc1ccc(N(CC(=O)NCc2ccc(OC)cc2)S(=O)(=O)c2c(C)noc2C)cc1 0.209%
CC(=O)c1cccc(NC(=O)c2ccncc2)c1 -0.13%
O=C1CC2(CCCCC2)Oc2ccc(OCC(=O)N3CCOCC3)cc21 0.0464%
N[C@H](C(=O)O)c1ccc(C(=O)O)c(O)c1 0.32%
CCCCC[C@H](O)CCCC(=O)O 2.9%
CCCN1C2=C(C(=O)CCC2)C(c2ccc(O)c(Br)c2)C2=C1CCCC2=O -0.424%
CCCCc1nc2c(=O)[nH]c3ccccc3c2o1 -2.14%
c1ccc(CNc2ncncc2-c2cccnc2)cc1 -1.06% [at 2.29 µM]
CCc1ccccc1N(CC(=O)N1CCN(c2ccccc2F)CC1)S(C)(=O)=O 1.6%
CCN(CC)C(=O)CSc1nnc(-c2cccc(OC)c2)o1 -5.13%
Cc1ccc(OCC(O)CN2CCN(CC(O)COc3ccc(C)cc3Cl)CC2)c(Cl)c1 (stereo not drawn) 1.51%
CSc1nnc2c(n1)OC(c1cn(C)c3ccccc13)N(C(C)=O)c1ccccc1-2 (stereo not drawn) 1.54%
CCC(CC)C(=O)Nc1cccc(C(=O)N2CCCC2)c1 0.159%
C=CCN(CC=C)C(=O)CN1C(=O)c2ccccc2C1=O 0.175%
Cc1cc(C)n2nc(C(=O)Oc3ccc4c(c3)OCO4)nc2n1 1.51%
O=C(OCCO)c1cc(Cl)c(C(=O)OCCO)cc1Cl 2.17%
